In assay [1] the target is Paired box protein Pax-6 (Homo sapiens) (UniProt P26367). The assay is described as follows: ATG_Pax6_CIS: Attagene CIS-FACTORIAL HepG2 Assay for human Paired Box 6 (PAX6) (AID 2282956). To be noted: HepG2 CIS-FACTORIAL PAX6 reporter transcription, RNA readout; actives raise or lower the signal. Summed up:
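HepG2 cells transiently transfected with multiplexed cis-promoter reporter units (endogenous TF activity) were dosed for 24 h. Reporter mRNA was quantified by RT-PCR, 6-FAM labeling, HpaI digestion and capillary electrophoresis; bidirectional fitting versus DMSO baseline.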

Assay [2] in a line: ATG_PXRE_CIS: Attagene CIS-FACTORIAL HepG2 Assay for human Pregnane X Receptor Element (PXRE) (AID 2282957). The note with it: HepG2 Attagene CIS-FACTORIAL PXRE reporter, mRNA; actives raise or lower the signal. Summed up: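 Multiplexed cis-reporter assay in transiently transfected human HepG2 cells; 24 h chemical exposure. Reporter transcripts quantified by RT-PCR with fluorescent labeling and capillary electrophoresis.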

Assay [3] in a line: ATG_PPRE_CIS: Attagene CIS-FACTORIAL HepG2 Assay for human Peroxisome Proliferator-activated Response Element (PPRE) (AID 2282958). The note with it: HepG2 PPRE cis-element reporter, Attagene transcription factor profiling; actives raise or lower the signal. Summed up:
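Transcript-level reporter induction in transfected HepG2 cells after 24 h chemical exposure, quantified by fluorescence from RT-PCR products separated by capillary electrophoresis.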

Assay [4] can be described thus: ATG_RORE_CIS: Attagene CIS-FACTORIAL HepG2 Assay for human RAR-related Orphan Receptor Element (RORE) (AID 2282959). To be noted: HepG2 Attagene cis-factorial RORE reporter, mRNA; actives raise or lower the signal. Summed up:
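Multiplexed reporter assay measuring mRNA induction from a cis promoter element in transiently transfected HepG2 cells after 24 h treatment. Detection via RT-PCR and capillary electrophoresis fluorescence; DMSO serves as baseline.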

The nature of assay [5]: ATG_Sox_CIS: Attagene CIS-FACTORIAL HepG2 Assay for human SRY-box transcription factor (SOX) (AID 2282960). To be noted: HepG2 Attagene cis-factorial SOX reporter, mRNA; actives raise or lower the signal. Summed up: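 Cells were transfected with reporter constructs under cis-regulatory promoters, then exposed to chemicals for 24 h. Reporter transcripts were quantified by fluorescence after RT-PCR and capillary electrophoresis; activity was fitted in both directions against DMSO.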

Assay [6] has as its target Transcription factor Sp1 (Homo sapiens) (UniProt P08047). The assay is described as follows: ATG_Sp1_CIS: Attagene CIS-FACTORIAL HepG2 Assay for human Specificity Protein 1 (Sp1) (AID 2282961). To be noted: HepG2 Sp1 cis-reporter transcription, actives raise or lower the signal. Summed up: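 Measures mRNA induction of an Sp1-linked reporter in HepG2 cells 24 h post-dosing. Multiplexed reporters read by RT-PCR and capillary electrophoresis; DMSO serves as negative control and baseline.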

Assay [7] is described as follows: ATG_SREBP_CIS: Attagene CIS-FACTORIAL HepG2 Assay for human Sterol Regulatory Element Binding (SREBP) (AID 2282962). To be noted: HepG2 Attagene cis-factorial SREBP reporter, mRNA; actives raise or lower the signal. Summed up:
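HepG2 cells transiently transfected with multiplexed cis-element reporter units report endogenous transcription factor activity. After 24 h of chemical exposure, reporter mRNA was quantified by RT-PCR, 6-FAM labelling, HpaI digestion and capillary electrophoresis; bidirectional fits used DMSO as baseline.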

Assay [8] addresses Signal transducer and activator of transcription 3 (Homo sapiens) (UniProt P40763). The assay is described as follows: ATG_STAT3_CIS: Attagene CIS-FACTORIAL HepG2 Assay for human Signal Transducer and Activator of Transcription 3 (STAT3) (AID 2282963). The note with it: HepG2, Attagene cis-factorial STAT3 reporter transcription; actives raise or lower the signal. Summed up:
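Transcript-level reporter assay. HepG2 transient MRTU transfection, 24 h exposure, fluorescence detection after RT-PCR and CE; DMSO baseline.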

The nature of assay [9]: ATG_TA_CIS: Attagene CIS-FACTORIAL HepG2 Assay for human TA Basal Promoter (AID 2282964). The note with it: HepG2 Attagene CIS-factorial TA basal promoter reporter; actives raise or lower the signal. Summed up:
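HepG2 cells transiently transfected with multiplexed cis-promoter reporter units, dosed 24 h. Reporter mRNA measured by RT-PCR, 6-FAM labelling, HpaI digestion and capillary electrophoresis; bidirectional fit versus DMSO baseline, serving as background control.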

Assay [10] is described as follows: ATG_TCF_b_cat_CIS: Attagene CIS-FACTORIAL HepG2 Assay for human T-Cell-Factor with beta-catenin (TCF/b-cat) (AID 2282965). To be noted: HepG2 TCF/beta-catenin cis-reporter transcription, actives raise or lower the signal. Summed up:
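Using capillary electrophoresis as the read-out, labelled reporter cDNA fragments from transiently transfected HepG2 were sized and quantified. Exposure lasted 24 hours; activity in either direction was referenced to DMSO.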

SMILES strings stand for the structures. Active and inactive are the calls of the source. The calls were made as follows: active = hit-call score of the fitted dose curve at least 0.9, where 1 is the maximum; inactive = score below 0.9.

Here are results for 18 compounds from PubChem BioAssay (EPA / NIEHS).

Sequence of Paired box protein Pax-6 (Homo sapiens) (P26367 whole entry, looked up): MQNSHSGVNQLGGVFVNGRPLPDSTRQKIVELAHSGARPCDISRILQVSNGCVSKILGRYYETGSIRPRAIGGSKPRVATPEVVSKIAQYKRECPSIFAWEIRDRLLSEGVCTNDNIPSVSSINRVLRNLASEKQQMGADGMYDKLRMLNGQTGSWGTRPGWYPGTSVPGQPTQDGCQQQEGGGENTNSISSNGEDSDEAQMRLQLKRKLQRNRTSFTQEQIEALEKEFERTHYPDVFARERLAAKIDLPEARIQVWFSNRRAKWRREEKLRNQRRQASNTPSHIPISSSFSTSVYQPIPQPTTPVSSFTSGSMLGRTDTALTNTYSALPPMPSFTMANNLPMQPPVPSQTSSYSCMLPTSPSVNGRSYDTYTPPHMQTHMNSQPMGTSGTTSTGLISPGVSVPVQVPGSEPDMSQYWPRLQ
Sequence of Signal transducer and activator of transcription 3 (Homo sapiens) (P40763 whole entry, looked up): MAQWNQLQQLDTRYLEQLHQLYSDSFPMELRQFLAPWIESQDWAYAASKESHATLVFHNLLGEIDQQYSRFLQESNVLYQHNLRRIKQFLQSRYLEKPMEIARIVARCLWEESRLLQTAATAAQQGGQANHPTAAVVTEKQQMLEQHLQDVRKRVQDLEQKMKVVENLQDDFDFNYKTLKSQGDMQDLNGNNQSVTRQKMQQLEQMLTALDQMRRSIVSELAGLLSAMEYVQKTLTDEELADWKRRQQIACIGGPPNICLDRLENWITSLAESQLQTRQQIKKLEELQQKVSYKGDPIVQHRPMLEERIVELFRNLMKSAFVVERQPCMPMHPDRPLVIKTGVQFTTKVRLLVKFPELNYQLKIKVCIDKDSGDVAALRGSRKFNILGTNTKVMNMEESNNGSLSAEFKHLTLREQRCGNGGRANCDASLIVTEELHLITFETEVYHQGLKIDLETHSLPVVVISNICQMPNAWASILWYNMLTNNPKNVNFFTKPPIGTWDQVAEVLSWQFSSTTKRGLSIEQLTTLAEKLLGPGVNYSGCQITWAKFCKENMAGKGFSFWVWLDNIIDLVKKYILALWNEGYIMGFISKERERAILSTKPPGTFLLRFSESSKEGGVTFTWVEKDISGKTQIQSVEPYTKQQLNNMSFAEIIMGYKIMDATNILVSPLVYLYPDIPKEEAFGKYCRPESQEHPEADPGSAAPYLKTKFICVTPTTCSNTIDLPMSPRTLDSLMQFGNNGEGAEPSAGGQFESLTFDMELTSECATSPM
Sequence of Transcription factor Sp1 (Homo sapiens) (P08047 whole entry, looked up): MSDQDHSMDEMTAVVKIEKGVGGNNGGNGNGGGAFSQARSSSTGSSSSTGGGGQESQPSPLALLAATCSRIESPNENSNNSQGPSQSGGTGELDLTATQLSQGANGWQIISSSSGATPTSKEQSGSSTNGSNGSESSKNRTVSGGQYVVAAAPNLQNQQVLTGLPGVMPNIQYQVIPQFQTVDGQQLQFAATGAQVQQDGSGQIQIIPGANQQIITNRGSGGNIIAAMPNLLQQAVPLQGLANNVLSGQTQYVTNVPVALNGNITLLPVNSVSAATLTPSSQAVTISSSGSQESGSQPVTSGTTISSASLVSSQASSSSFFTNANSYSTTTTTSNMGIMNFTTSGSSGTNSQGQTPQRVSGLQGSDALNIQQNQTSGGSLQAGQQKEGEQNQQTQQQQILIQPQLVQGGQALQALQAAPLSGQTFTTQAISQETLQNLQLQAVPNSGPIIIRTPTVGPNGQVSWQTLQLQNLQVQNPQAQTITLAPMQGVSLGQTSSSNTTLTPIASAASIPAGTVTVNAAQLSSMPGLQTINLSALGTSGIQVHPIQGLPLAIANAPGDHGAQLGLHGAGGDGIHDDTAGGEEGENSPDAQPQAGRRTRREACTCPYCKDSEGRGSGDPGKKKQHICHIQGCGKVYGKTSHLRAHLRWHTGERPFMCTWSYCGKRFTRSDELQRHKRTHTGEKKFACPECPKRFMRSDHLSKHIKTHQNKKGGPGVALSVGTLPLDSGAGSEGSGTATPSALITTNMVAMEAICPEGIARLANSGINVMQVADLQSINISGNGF

`CC(CC(C)(C)C)CC(C)(C)CC(C)(C)C` (configuration not stated): the compound was called inactive in assay [1], in assay [2], in assay [3], in assay [4], in assay [5] and in assay [6]. In addition, the result in assay [7], in assay [8], in assay [9] and in [10] was inactive.
For `CCCCOCCOCCOCCOCCO`, the call in assay [1], in assay [3], in assay [4], in [5], in assay [6] and in assay [7] was inactive. In addition, the outcome in assay [8] and in [10] was inactive. For the same compound, the AC50 in [2] was 27.5 µM (active).
For the compound `C[C@H]1C[C@@H]2[C@H]([C@@H](O)C[C@@]3(C)[C@H]2CC[C@]3(O)C(=O)CO)[C@@]2(C)C=CC(=O)C=C12`, the outcome in [1], in assay [3], in assay [4], in assay [5], in assay [6] and in assay [7] was inactive. For the same compound, the result in [8], in assay [9] and in [10] was inactive. For the same compound, the AC50 in assay [2] was 62.9 µM (active).
Regarding `CCO[Si](CCCS)(OCC)OCC`, the result in assay [1], in assay [2], in assay [3], in [4], in assay [5] and in assay [6] was inactive. The compound was called inactive in [7], in [8] and in assay [10].
On to `N#Cc1nc(Cl)c(Cl)c(Cl)c1Cl`, for which the concentration at half-maximal activity (AC50) in [1] was 5.32 µM (active); in [2] it was 5.5 µM (active); in assay [5] it was 5.26 µM (active); in assay [7] it was 5.74 µM (active); in assay [10] it was 3.82 µM (active). Besides, the compound was classed as inactive in assay [3], in assay [4], in assay [6], in assay [8] and in assay [9].
As to `COc1cc(C=O)ccc1OC(=O)C(C)C`, the outcome in assay [1], in [2], in [3], in [4], in assay [5] and in assay [6] was inactive. The compound was classed as inactive in assay [7], in assay [8], in [9] and in assay [10].
For `O=C(Nc1ccccc1)c1cc([N+](=O)[O-])ccc1Cl`, the AC50 was 32.8 µM (active) in [1], 2.97 µM (active) in assay [2] and 40.5 µM (active) in assay [5]. Also, the compound was classed as inactive in [3], in assay [4], in assay [6], in [7], in assay [8] and in [9]. Besides, the compound was classed as inactive in assay [10].
On to `Nc1cc([N+](=O)[O-])ccc1O`, for which the result in [1], in assay [2], in assay [3], in [4], in assay [5] and in assay [6] was inactive. Also, the result in assay [7], in assay [8], in assay [9] and in [10] was inactive.
Turning to `CCC(=O)/C=C/C1C(C)=CCCC1(C)C` (configuration not stated), the outcome in assay [1], in assay [4], in [5], in assay [6], in assay [7] and in assay [8] was inactive. Further, the compound was called inactive in assay [9] and in assay [10]. The values for the AC50 in [2] and in assay [3] were 4.76 µM (active) and 35 µM (active), respectively.
For `C=C(C)C(=O)OCc1ccccc1`, the compound was classed as inactive in [1], in assay [2], in [3], in assay [4], in assay [5] and in assay [6]. In addition, the call in assay [7], in [8] and in assay [10] was inactive.
For the compound `C=CCOc1nc(OCC=C)nc(OCC=C)n1`, the call in assay [1], in assay [3], in [4], in [5], in [6] and in [7] was inactive. In addition, the compound was classed as inactive in assay [8] and in assay [10]. Further, the AC50 in [2] was 17.2 µM (active).
As for `O=C1CCCCCCCCCCCCCCO1`, the compound was classed as inactive in [1], in assay [2], in assay [3], in assay [4], in [5] and in [6]. Moreover, the result in assay [7], in assay [8], in assay [9] and in assay [10] was inactive.
Regarding `CCN(CC)c1ccc2c(-c3ccccc3C(=O)O)c3ccc(=[N+](CC)CC)cc-3oc2c1`, the AC50 is 149 µM (active) in assay [1], 0.882 µM (active) in [2], 26.9 µM (active) in assay [7] and 30.8 µM (active) in [10]. The result in assay [3], in assay [4], in [5], in assay [6], in assay [8] and in [9] was inactive.
For the compound `O=C(O)Cc1cccc2ccccc12`, the result in assay [1], in [2], in assay [4], in assay [5], in assay [6] and in assay [7] was inactive. Moreover, the call in assay [8], in assay [9] and in assay [10] was inactive. The AC50 in [3] is 100 µM (active).
Consider `CCCCCNCCCCC`, for which the result in assay [1], in [3], in assay [4], in assay [5], in assay [6] and in assay [7] was inactive. Further, the outcome in [8] and in assay [10] was inactive. Also, in assay [2], the AC50 is 59.4 µM (active).
Turning to `C=C[C@@H](C)CCC=C(C)C`, the compound was classed as inactive in [1], in [2], in assay [4], in assay [5], in assay [6] and in [7]. For the same compound, the result in assay [8], in assay [9] and in [10] was inactive.
Take `ClCCCl`: the result in assay [1], in [2], in assay [4], in [5], in assay [6] and in assay [7] was inactive. Further, the outcome in [8], in assay [9] and in [10] was inactive.
As to `N#Cc1ccc(CC(=NNC(=O)Nc2ccc(OC(F)(F)F)cc2)c2cccc(C(F)(F)F)c2)cc1`, the result in [1], in [2], in assay [3], in assay [5], in assay [6] and in assay [7] was inactive. For the same compound, the compound was called inactive in [8], in assay [9] and in assay [10].
